# Screens as filed in PubChem.
# Marburg entry inh: blocks Marburg virus binding to or entry into cells | Marburg virus pseudotyped entry inhibition, cell reporter | Potency, µM (series often up to 37.8 µM), for inactives: at the highest dose activity change, negative = inhibition, hits mostly inhibitors | actives 1.8% (n = 300,000); calls by dose curve; tested in HEK293 cells; note: potency is the fitted concentration of half-maximal effect; % is set by controls: 0 for no effect and ±100 for the full control effect
# AMA1 RON2 block: disrupts binding of P. falciparum AMA1 to RON2 | Potency, µM (series often up to 58.2 µM), without a hit: top-dose activity change, negative = inhibition, usual class: inhibitors | actives 0.2% (n = 360,000) | AID 720542 | AlphaScreen AMA1-biotinylated RON2 peptide binding; active = well fitted inhibition curve with a large enough effect; inconclusive = small, poorly fitted or top-dose-only effect; inactive = no such curve, though single readings can be large or run the other way;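 note: potency is the fitted concentration of half-maximal effect; 0% = vehicle wells and -100% = peptide control; nearly all actives have a fitted effect of over 45% in size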
#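 AMA1 (3D7) with his tag at 25 nM final met compounds first, then biotinylated RON2 peptide at 25 nM; detection used donor plus acceptor beads, 10 µg/mL apiece, read by AlphaScreen after 30 min at room temperature.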
# Cycloheximide cs: affects cycloheximide protein synthesis inhibition readout, counter-screen; AID 2314; max response, %; cell reporter, cycloheximide protein synthesis inhibition counterscreen; actives 12% (n = 300,000); in the data active = max response mostly above about 13%, no sharp cut-off; inactive = mostly below about 14%; note: read at 38.3 µM for the half of the compounds with a filed dose; 0% is about no effect
# Lassa entry inh: blocks Lassa virus binding to or entry into cells; Lassa virus pseudotype entry inhibition, cell reporter; actives 1.2% (n = 300,000); Potency, µM (titrated, usually from 37.9 µM), for inactives: at the top dose activity change, negative = inhibition, actives largely listed as inhibitors; AID 540256; calls by dose curve; tested in HEK293 cells; note: potency is the fitted concentration of half-maximal effect; % is set by controls: 0 for no effect and ±100 for the full control effect; nearly all actives have a fitted effect of over 50% in size
# Shiga inhibitor: blocks Shiga toxin action in Vero cells; inhibition, % at 38.7 µM; Vero cells, Shiga toxin protein synthesis inhibition reporter; actives 9.2% (n = 290,000); AID 2315; in the data active = inhibition mostly above about 28%, no sharp cut-off; inactive = mostly below about 43%; note: 0% is about no effect
# * = called active by the depositor; ? = inconclusive; nt = no result given; [ ] = another dose, or the depositor's remark. Only a selection was taken, and hits are over-represented in it overall.
SMILES,Marburg entry inh,AMA1 RON2 block,Cycloheximide cs,Lassa entry inh,Shiga inhibitor
CC(=NNC(=O)c1cccs1)c1ccc2c(c1)OCCO2,nt,15%,nt,nt,nt
COc1cc(NC(=O)c2cc3nc(C)cc(C)n3n2)c(OC)cc1Cl,6%,-7%,53*,?,62*
Cc1cc(-c2ccccc2)n(-c2cc(N/N=C/c3ccccc3O)ncn2)n1,8.9µM*,56%,-3,4.5µM*,-18
O=C(NNC(=S)Nc1ccccc1Cl)c1ccncc1,-9%[46.1 µM],79%,15*,22%,80
CCCc1c(NC(=O)Nc2ccc(F)cc2)cnn1-c1ccccc1,nt,-8%,23*,nt,45*
COc1cccc(NC(=O)Cn2c(=O)n(CCc3ccccc3)c(=O)c3c4c(sc32)CN(C(C)=O)CC4)c1,-16%[46.1 µM],nt,nt,nt,nt
CC1CC=CC2C1C(=O)N(Cc1ccccc1)C2c1ccc(Br)cc1F (stereo not given),nt,nt,18,nt,35
N[C@@H](Cc1cc(O)c(O)cc1O)C(=O)O,4µM*,nt,nt,nt,nt
Cc1nnc(NC(=O)c2ccc3ccccc3n2)s1,nt,117%,38*,nt,110*
O=c1cc(-c2cccc(F)c2)[nH]c2ccccc12,?,12%,5,?,-22
COc1cccc(CNc2ccc(N3CCCCC3)cc2)c1OC,?,35µM*,30*,?,34*
C=CCn1c(NC(=O)c2ccc(C)cc2)nc2ccccc21,?,80%,16*,?,42
COc1cccc(Nc2nnc(-c3cc4ccc(O)cc4oc3=O)s2)c1,nt,nt,nt,23%[46.1 µM],nt
O=C(c1ccc(Br)cc1)C(CN1CCOCC1)c1ccccc1 (stereo not given),?,20%,5,?,26
CN(C)/C=C/C(=O)c1ccc(Br)s1,15%[46.1 µM],-6%,21*,-1%[46.1 µM],54*
CN(C)c1ccc(Nc2nc3ccccc3n3nnnc23)cc1,-25%[46.1 µM],nt,nt,-3%[46.1 µM],nt
COCCN1C=C(C(=O)OC)C(c2cc(Br)c(OC)c(OC)c2)C(C(=O)OC)=C1,-23%,31%,12,11µM*,17
CC(C)(C)c1cc(/C=N/NC(=O)C[n+]2ccccc2)cc(C(C)(C)C)c1O,nt,-15%,-4,nt,-10
CCOC(=O)c1c(C)oc2nc(C)nc(NCc3cccc(OC)c3)c12,nt,nt,nt,-2%[46.1 µM],nt
CCN(CC)CCNc1nc(-n2nc(C)cc2C)nc2sc3c(c12)CC(C)(C)OC3,?,6%,12*,7.9µM*,31
Cc1ccc(NC(=O)c2sc3ccccc3c2Cl)cc1,nt,nt,nt,21%[46.1 µM],nt
O=C(OCC(=O)N1CCCC1)c1ccccc1C(=O)c1ccccc1,nt,-13%,nt,nt,nt
COc1ccc2cc3cc(C(=O)NCCN4CCN(c5ccccc5F)CC4)oc3nc2c1,13µM*,62%,-2,?,-3
O=C(N/N=C/c1ccncc1)c1cccs1,nt,12%,52*,nt,91*
Clc1ncccc1-c1nnn(-c2ccccc2)n1,nt,11%,50*,nt,56*
SMILES,Marburg entry inh,AMA1 RON2 block,Cycloheximide cs,Lassa entry inh,Shiga inhibitor
Cc1cc(C(=O)Nc2ccccc2)nn1C(C)(C)C,6%[46.1 µM],-14%,43*,0%,67*
Cc1cccc(-c2nc(N3CCN(c4ccc(F)cc4)CC3)c3ccccc3n2)c1,nt,nt,nt,-14%[46.1 µM],nt
COC(=O)[C@@H]1CCCN1C(=O)[C@@H](NC(=O)OC(C)(C)C)C(C)C,nt,-2%,-2,nt,10
COc1ccc(Nc2nc(C)c(C(C)=O)s2)cc1,nt,2%,nt,nt,nt
CCN1CCN(c2cc(C)c3cc(NC(=O)c4cccs4)ccc3n2)CC1,?,-7%,21*,-52%,86
CCCCCc1cc(O)c2c(C)cc(=O)oc2c1,-85%,-1%,13*,?,40
Cc1cccc(/C=N/NC(=O)c2ccc3c(c2)OCCO3)c1O,nt,nt,14,nt,55*
Cc1ccc(C(=O)Nc2ccc3c(c2)OCO3)cc1,?,17%,25*,?,56
CC(O)(c1ccccc1)c1nc(-c2ccc3c(c2)OCO3)cs1 (stereo not given),nt,9%,nt,nt,nt
Cc1cccc(/C=C2\CCC(C3CCCC3)C2=O)c1 (stereo not given),?,-21%,15*,-9%,14
O=C(COc1ccc(S(=O)(=O)N2CCCC2)cc1)Nc1ccc2c(c1)OCCO2,?,-4%,24*,?,44*
Oc1[nH]c2ccccc2c1N=Nc1nc(Nc2ccccc2)nc(N2CCOCC2)n1,nt,4%,-1,nt,11
CCN(CC)S(=O)(=O)c1cccc(NC(=O)COC(=O)C2CC3C=CC2C3)c1 (stereo not given),nt,-4%,2,nt,15
